Values joined by “and” are separate entries in the source; they are usually repeats but may differ in a detail not shown here. Equal entries are not always repeated. The source holds several records for some structures; these can differ, active in one and inactive in another. Active and inactive are the calls of the source. Unless noted, calls come from the whole dose curve; as a rule, active = well fitted curve in the direction sought with a large enough effect in the repeat runs; inconclusive = weak or mixed curves; inactive = no such curve, though single readings can be large; an effect the other way counts as inactive or inconclusive.
Assays:
[1] = qHTS assay to identify small molecule antagonists of the glucocorticoid receptor (GR) signaling pathway - cell viability counter screen (AID 720693); note: nearly all actives have a fitted effect of over 55% in size; note: potency is the fitted concentration of half-maximal effect
[2] = qHTS assay for identifying genotoxic compounds that show differential cytotoxicity against isogenic chicken DT40 cell lines with known DNA damage response pathways - Rev3 mutant cell line (AID 743014); note: nearly all actives have a fitted effect of over 55% in size; note: potency is the fitted concentration of half-maximal effect
[3] = qHTS assay for identifying genotoxic compounds that show differential cytotoxicity against isogenic chicken DT40 cell lines with known DNA damage response pathways - Rad54/Ku70 mutant cell line (AID 743015); note: nearly all actives have a fitted effect of over 60% in size; note: potency is the fitted concentration of half-maximal effect
[4] = qHTS assay to identify small molecule antagonists of the androgen receptor (AR) signaling pathway - cell viability counter screen (AID 743033; note: nearly all actives have a fitted effect of over 45% in size; note: potency is the fitted concentration of half-maximal effect)
[5] = qHTS assay to identify small molecule antagonists of the androgen receptor (AR) signaling pathway using the MDA cell line - cell viability counter screen (AID 743041; note: nearly all actives have a fitted effect of over 45% in size; note: potency is the fitted concentration of half-maximal effect)
In short: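 qHTS viability read-out; MDA-kb2 AR-luc; R1881-stimulated; 16 h exposure at 37C, 0% CO2; CellTiter-Fluor, 30 min; fluorescence intensity.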

[6] = qHTS assay to identify small molecule antagonists of the thyroid receptor (TR) signaling pathway - cell viability counter screen (AID 743064); note: nearly all actives have a fitted effect of over 50% in size; note: potency is the fitted concentration of half-maximal effect
In short: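 GH3.TRE-Luc rat pituitary cells dosed after 4 hr plating, co-stimulated with T3 at 1 nM final, incubated 23.5 h at 37 C. Viability measured in the same wells by CellTiter-Fluor fluorescence after 30 min further at 37 C.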

[7] = qHTS assay to identify small molecule antagonists of the thyroid receptor (TR) signaling pathway (AID 743065); note: nearly all actives have a fitted effect of over 55% in size; note: potency is the fitted concentration of half-maximal effect
In short: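 GH3.TRE-Luc rat pituitary cells carrying two TR response elements driving luciferase were plated for 4 h, given compound plus 1 nM T3 (final), and incubated 23.5 h at 37 C. ONE-Glo luminescence measured reporter inhibition; CellTiter-Fluor fluorescence tracked cytotoxicity.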

[8] = system: thyroid hormone receptor (rat, GH3 cells); test: qHTS assay to identify small molecule agonists of the thyroid receptor (TR) signaling pathway (AID 743066; calls by dose curve; note: % is set by controls: 0 for no effect and ±100 for the full control effect)
[9] = qHTS assay to identify small molecule antagonists of the estrogen receptor alpha (ER-alpha) signaling pathway - cell viability counter screen (AID 743074; calls by dose curve; note: nearly all actives have a fitted effect of over 45% in size; note: potency is the fitted concentration of half-maximal effect)
[10] = target: Estrogen receptor (Homo sapiens) (UniProt P03372); test: qHTS assay to identify small molecule agonists of the estrogen receptor alpha (ER-alpha) signaling pathway (AID 743075; calls by dose curve; note: potency is the fitted concentration of half-maximal effect; for activation: % is set by controls: 0 for no effect and ±100 for the full control effect); conditions: HEK293 ER-alpha-UAS-bla, beta-lactamase FRET ratio, 18 h; activation: at 70.1 µM (top of the series)
Chain of Estrogen receptor (Homo sapiens) (P03372 whole entry, looked up): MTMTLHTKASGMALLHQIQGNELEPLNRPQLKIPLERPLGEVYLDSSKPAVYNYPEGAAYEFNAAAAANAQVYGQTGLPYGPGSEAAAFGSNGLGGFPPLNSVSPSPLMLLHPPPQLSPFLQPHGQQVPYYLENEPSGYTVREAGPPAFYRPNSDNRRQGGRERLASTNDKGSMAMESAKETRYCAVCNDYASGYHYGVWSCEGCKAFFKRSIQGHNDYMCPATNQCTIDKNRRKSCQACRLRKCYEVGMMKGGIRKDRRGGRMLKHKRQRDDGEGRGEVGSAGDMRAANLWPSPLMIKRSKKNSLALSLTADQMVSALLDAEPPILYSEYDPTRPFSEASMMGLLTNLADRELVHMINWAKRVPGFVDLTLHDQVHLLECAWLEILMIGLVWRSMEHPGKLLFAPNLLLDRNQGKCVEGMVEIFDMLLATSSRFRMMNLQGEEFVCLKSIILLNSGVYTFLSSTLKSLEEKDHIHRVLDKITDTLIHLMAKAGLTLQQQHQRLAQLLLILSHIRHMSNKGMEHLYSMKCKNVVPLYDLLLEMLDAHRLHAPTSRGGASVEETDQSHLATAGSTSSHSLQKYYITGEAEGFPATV

[11] = qHTS assay to identify small molecule antagonists of the estrogen receptor alpha (ER-alpha) signaling pathway using the BG1 cell line (AID 743080; calls by dose curve;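 note: BG1 cells stimulated with 17beta-estradiol alongside compound; nearly all actives have a fitted effect of over 25% in size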; note: potency is the fitted concentration of half-maximal effect)
In short: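 Luminescence from a 4×ERE-luciferase reporter in BG1-Luc-4E2 cells served as read-out. Cells, pre-cultured 5 days in stripped-serum phenol-red-free medium, were exposed to compound with 17beta-estradiol co-stimulation for 21.5 h at 37 C.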

[12] = qHTS assay to identify small molecule antagonists of the estrogen receptor alpha (ER-alpha) signaling pathway using the BG1 cell line - cell viability counter screen (AID 743081);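 note: compound given together with 17beta-estradiol as the ER stimulus; nearly all actives have a fitted effect of over 45% in size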; note: potency is the fitted concentration of half-maximal effect
[13] = target: Aromatase (Homo sapiens) (UniProt P11511); test: qHTS assay to identify aromatase inhibitors (AID 743083); note: nearly all actives have a fitted effect of over 55% in size; note: potency is the fitted concentration of half-maximal effect
Chain of Aromatase (Homo sapiens) (P11511 whole entry, looked up): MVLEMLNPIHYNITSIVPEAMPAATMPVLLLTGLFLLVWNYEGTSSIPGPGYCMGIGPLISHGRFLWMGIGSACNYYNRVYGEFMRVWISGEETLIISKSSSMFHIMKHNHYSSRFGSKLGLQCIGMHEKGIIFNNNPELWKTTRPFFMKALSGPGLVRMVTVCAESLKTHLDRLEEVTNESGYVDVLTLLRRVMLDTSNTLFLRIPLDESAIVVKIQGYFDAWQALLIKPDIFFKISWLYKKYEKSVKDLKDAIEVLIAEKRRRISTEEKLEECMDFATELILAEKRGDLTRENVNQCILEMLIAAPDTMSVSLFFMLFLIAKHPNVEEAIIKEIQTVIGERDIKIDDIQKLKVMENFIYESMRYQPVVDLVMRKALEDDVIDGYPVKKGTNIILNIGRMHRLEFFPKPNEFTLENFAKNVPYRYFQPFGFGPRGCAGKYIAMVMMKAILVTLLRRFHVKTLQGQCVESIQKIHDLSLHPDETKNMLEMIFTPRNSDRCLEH

[14] = target: Estrogen receptor (Homo sapiens) (UniProt P03372); test: qHTS assay to identify small molecule agonists of the estrogen receptor alpha (ER-alpha) signaling pathway using the BG1 cell line (AID 743079); conditions: BG1Luc4E2 cells, ERE-luciferase agonist, 22 h; note: nearly all actives have a fitted effect of over 20% in size; note: potency is the fitted concentration of half-maximal effect
[15] = qHTS assay for identifying genotoxic compounds that show differential cytotoxicity against isogenic chicken DT40 cell lines with known DNA damage response pathways - wild type cell line (AID 743012); note: nearly all actives have a fitted effect of over 60% in size; note: potency is the fitted concentration of half-maximal effect
In short: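 300 wt DT40 cells/well; cpd (DMSO) pintool-transferred after ~0.5 h at 37 C/5% CO2; 40 h incubation; CellTiter-Glo added, 30 min RT; luminescence read.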

[16] = target: Androgen receptor (Homo sapiens) (UniProt P10275); test: qHTS assay to identify small molecule agonists of the androgen receptor (AR) signaling pathway using the MDA cell line (AID 743040; note: % is set by controls: 0 for no effect and ±100 for the full control effect; nearly all actives have a fitted effect of over 20% in size)
Chain of Androgen receptor (Homo sapiens) (P10275 whole entry, looked up): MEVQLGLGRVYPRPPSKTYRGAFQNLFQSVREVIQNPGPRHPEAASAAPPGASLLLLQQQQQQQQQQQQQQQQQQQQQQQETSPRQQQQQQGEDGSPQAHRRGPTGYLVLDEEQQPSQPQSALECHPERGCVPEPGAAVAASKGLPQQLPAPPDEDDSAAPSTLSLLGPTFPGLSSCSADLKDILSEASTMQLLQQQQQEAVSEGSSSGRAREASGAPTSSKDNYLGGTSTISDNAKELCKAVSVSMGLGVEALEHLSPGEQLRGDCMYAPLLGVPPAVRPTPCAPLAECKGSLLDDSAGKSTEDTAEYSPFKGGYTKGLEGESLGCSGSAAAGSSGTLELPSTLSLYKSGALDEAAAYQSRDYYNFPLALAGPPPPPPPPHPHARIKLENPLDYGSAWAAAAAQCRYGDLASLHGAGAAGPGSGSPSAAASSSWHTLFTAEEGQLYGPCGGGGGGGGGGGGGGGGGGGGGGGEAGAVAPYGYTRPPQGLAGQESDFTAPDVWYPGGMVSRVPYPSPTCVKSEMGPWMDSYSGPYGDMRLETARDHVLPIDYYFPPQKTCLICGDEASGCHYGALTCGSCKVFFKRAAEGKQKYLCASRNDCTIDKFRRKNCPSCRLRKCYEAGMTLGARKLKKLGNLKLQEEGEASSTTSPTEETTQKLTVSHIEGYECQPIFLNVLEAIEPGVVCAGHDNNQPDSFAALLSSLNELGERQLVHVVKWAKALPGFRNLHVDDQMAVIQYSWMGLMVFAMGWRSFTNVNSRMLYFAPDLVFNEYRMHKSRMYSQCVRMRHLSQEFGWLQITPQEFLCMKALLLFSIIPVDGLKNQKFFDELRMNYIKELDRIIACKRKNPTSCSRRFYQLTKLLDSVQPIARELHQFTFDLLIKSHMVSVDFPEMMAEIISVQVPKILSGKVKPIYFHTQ
In short: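 Agonist activity is measured as luciferase luminescence in human MDA-kb2 cells whose MMTV reporter responds to both AR and GR. Compounds in DMSO incubate 16 h at 37C, 0% CO2, and ONE-Glo is read after 30 min.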

[17] = target: Androgen receptor (Homo sapiens) (UniProt P10275); test: qHTS assay to identify small molecule antagonists of the androgen receptor (AR) signaling pathway using the MDA cell line (AID 743042; note: nearly all actives have a fitted effect of over 55% in size; note: potency is the fitted concentration of half-maximal effect)
In short: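 MDA-kb2 cells (human breast carcinoma, stably carrying an MMTV-luciferase reporter responsive to AR and GR) were plated at 3,000 cells/well and preincubated 5 hr at 37C, then given compound plus R1881 agonist for 16 h. ONE-Glo luminescence was read.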

[18] = target: Estrogen receptor (Homo sapiens) (UniProt P03372); test: qHTS assay to identify small molecule antagonists of the estrogen receptor alpha (ER-alpha) signaling pathway (AID 743069; active = well fitted curve in the direction sought with a large enough effect in the signal ratio in the repeat runs, not every such curve was filed as active; inconclusive = weak or mixed curves, or effect the other way; inactive = no such curve, though single readings can be large or run the other way; the % refers to the signal ratio; note: % is set by controls: 0 for no effect and ±100 for the full control effect)
In short: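 Screening used a UAS-driven beta-lactamase reporter integrated into HEK293 cells expressing ER-alpha, stimulated with 17beta-estradiol alongside test compounds over 18 hr at 37C; signal came from LiveBLAzer B/G FRET fluorescence.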

[19] = target: Androgen receptor (Homo sapiens) (UniProt P10275); test: qHTS assay to identify small molecule antagonists of the androgen receptor (AR) signaling pathway (AID 743035; active = well fitted inhibition curve with a large enough effect in the signal ratio in the repeat runs, not every such curve was filed as active; inconclusive = weak or mixed curves, or effect the other way; inactive = no such curve, though single readings can be large or run the other way; the % refers to the signal ratio; note: potency is the fitted concentration of half-maximal effect)
In short: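 In this cell-based reporter screen, compounds were tested in concentration series against R1881-activated HEK293 cells expressing beta-lactamase under UAS control; after 16 h at 37C, FRET substrate was added and fluorescence read 2 h later.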

[20] = target: Androgen receptor (Homo sapiens) (UniProt P10275); test: qHTS assay to identify small molecule agonists of the androgen receptor (AR) signaling pathway (AID 743036; active = well fitted activation curve with a large enough effect in the signal ratio in the repeat runs, with a control signal flat, not every such curve was filed as active; inconclusive = weak or mixed curves, or effect the other way; inactive = no such curve, though single readings can be large or run the other way; the % refers to the signal ratio; note: % is set by controls: 0 for no effect and ±100 for the full control effect)
In short: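 AR-UAS-bla HEK293 cells, plated 4 h before dosing, were treated with compound for 16 h at 37C. beta-Lactamase reporter read after 2 h with LiveBLAzer B/G FRET substrate at room temperature.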

CC1=NC(C)OC1C (centres undefined)
inactive: Potency [1] | Potency [2] | Potency [3] | Potency [4] | Potency [5] | Potency [6] | Potency [7] | Potency [8] | Potency [9] | Potency [10] | Potency [11] | Potency [12] | Potency [13]

OCCCCCCCCCCCCBr
active: Potency [2] 3.92 µM | Potency [3] 5.53 µM
inactive: Potency [1] | Potency [8] | Potency [9] | Potency [12] | Potency [13]

NC(=NCCCCCCN=C(N)/N=C(\N)Nc1ccc(Cl)cc1)/N=C(\N)Nc1ccc(Cl)cc1
inactive: Potency [5] | Potency [8]
inactive and 68.2 µM (active): Potency [12]
active: Potency [1] 21.3 µM [middle of 5 runs] | Potency [2] 15.3 µM [middle of 5 runs] | Potency [3] 17.1 µM [middle of 5 runs] | Potency [6] 8.56 µM [middle of 5 runs] | Potency [7] 6.06 µM [middle of 5 runs] | Potency [9] 25 µM [middle of 4 runs] | Potency [13] 24.1 µM [middle of 4 runs]

CCCCCCCCOC(=O)c1ccc(O)cc1
inactive: Potency [1] | Potency [4] | Potency [5] | Potency [8] | Potency [9] | Potency [11] | Potency [12]
active: Potency [2] 60.9 µM | Potency [3] 60.9 µM | Potency [6] 61.1 µM | Potency [10] 61.4 µM [inconclusive] and 43.7 µM [activator] | Potency [14] 7.67 µM and 17.2 µM | Potency [13] 21.6 µM and 54.5 µM

Nc1ccc2cc(S(=O)(=O)O)cc(O)c2c1N=Nc1ccccc1C(F)(F)F
inactive: Potency [1] | Potency [15] | Potency [3] | Potency [4] | Potency [8] | Potency [9] | Potency [13]

CN(C)c1ccc(SC#N)cc1
inactive: Potency [4] | Potency [5] | Potency [8] | Potency [9] | Potency [10] | Potency [11] | Potency [12] | Potency [13]
active: Potency [15] 27.3 µM | Potency [2] 30.6 µM | Potency [3] 38.6 µM | Potency [14] 61.1 µM

Oc1cccc(-c2c3nc(c(-c4cccc(O)c4)c4ccc([nH]4)c(-c4cccc(O)c4)c4nc(c(-c5cccc(O)c5)c5ccc2[nH]5)CC4)C=C3)c1
inactive and 26.6 µM (active): Potency [13]
active: Potency [15] 29.8 µM | Potency [2] 29.8 µM | Potency [3] 26.6 µM | Potency [5] 23.7 µM | Potency [6] 11.9 µM and 10.6 µM | Potency [7] 8.41 µM and 7.5 µM | Potency [12] 9.44 µM and 11.9 µM
inactive and 23.9 µM (active): Potency [4]
inactive: Potency [16] | Potency [17] | Potency [10] | Potency [11]

O=C(O)c1cc(O)c2c(c1)C(=O)c1cccc(O)c1C2=O
active: Potency [14] 39.7 µM
inactive: Potency [15] | Potency [2] | Potency [3] | Potency [4] | Potency [5] | Potency [6] | Potency [7] | Potency [8] | Potency [18] | Potency [9] | Potency [10] | Potency [11] | Potency [13]

O=C(O)c1c(Cl)cccc1Cl
inactive: Potency [15] | Potency [2] | Potency [3] | Potency [4] | Potency [6] | Potency [7] | Potency [8] | Potency [9] | Potency [12] | Potency [13]

Cc1cc(CCN2CCN(c3nsc4ccccc34)CC2)cc2c1NC(=O)CC2(C)C
inactive: Potency [10]
active: Potency [15] 3.06 µM | Potency [2] 5.45 µM | Potency [3] 4.86 µM | Potency [4] 13.8 µM | Potency [5] 48.6 µM | Potency [17] 15.4 µM | Potency [6] 43.3 µM | Potency [7] 27.3 µM | Potency [9] 27.5 µM | Potency [12] 54.5 µM | Potency [13] 24.3 µM

O=C1C=CC(=O)N1
inactive: Potency [10] | activation ([14]; at 95 µM (top of the series)) -8.49%
active: Potency [15] 6.28 µM | Potency [2] 2.5 µM | Potency [3] 5.59 µM | Potency [4] 22.5 µM | Potency [5] 55.9 µM | Potency [17] 31.4 µM | Potency [6] 9.95 µM | Potency [9] 56.4 µM | Potency [13] 8.86 µM

Cc1cccc(S(=O)(=O)O)c1C
inactive: Potency [15] | Potency [2] | Potency [3] | Potency [4] | Potency [5] | Potency [6] | Potency [7] | Potency [8] | Potency [18] | Potency [9] | Potency [10] | activation ([14]; at 70.3 µM (top of the series)) -6.85% | Potency [11] | Potency [12] | Potency [13]

CC[C@H](c1ccc(O)cc1)[C@@H](CC)c1ccc(O)cc1
active: Potency [15] 12.2 µM | Potency [2] 10.1 µM and 13.7 µM | Potency [3] 19.3 µM | Potency [19] 8.11 µM and 21.9 µM | Potency [6] 30.6 µM | Potency [7] 19.3 µM | Potency [10] 0.2 nM [inconclusive] | activation [10] 38.2% [inconclusive] | activation ([14]; at 32.5 µM (top of the series)) 58.6% | activation ([14]; at 70.3 µM (top of the series)) -55.2% | Potency [11] 68.6 µM
inactive and 54.5 µM (active): Potency [17]
inactive and 27.3 µM (active): Potency [13]
inactive: Potency [4] | Potency [20] | Potency [5] | Potency [8] | Potency [18] | Potency [9] | Potency [12]

Cc1cc(O)c(C(C)(C)C)cc1Sc1cc(C(C)(C)C)c(O)cc1C
inactive: Potency [8]
active: Potency [15] 21.6 µM | Potency [2] 12.2 µM | Potency [3] 12.2 µM | Potency [4] 15.5 µM | Potency [5] 38.5 µM | Potency [17] 24.3 µM | Potency [6] 3.43 µM | Potency [7] 2.43 µM | Potency [9] 17.3 µM | Potency [12] 54.4 µM | Potency [13] 13.7 µM
